Bioassay records (PubChem BioAssay)
NADH enzymes = inhibition of NAD/NADH coupling enzymes, library profiling. coupled PK/LDH NADH assays, four targets. IC50, µM (highest dose often 10 µM), for inactives: at the top dose inhibition. 0.02% of 65,000 active;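 active = single-dose screening hits from any of four coupled enzyme assays that gave an IC50 when retested across doses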;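 note: the DPM-DC format reads NADH fluorescence rather than 340 nm absorbance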
A340 absorber = compounds absorbing at 340 nm. 65,000 tested, under 10 active. fold change at 10 µM. compound absorbance at 340 nm, fold over control;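 active = at 10 µM dose, initial 340 nm absorbance at least 2 fold that of control wells; inactive = change under 2 fold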;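 note: initial absorbance extrapolated from kinetic A340 decline of NADH oxidation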
Spn PMK inh = blocks S. pneumoniae phosphomevalonate kinase. purified PMK, PK/LDH-coupled NADH absorbance 340 nm. inhibition, % at 10 µM. 0.49% of 65,000 active. AID 539;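 active = top-ranked compounds by inhibition in the single 10 µM screen, taking a fixed number of the strongest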;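 note: 0% = full reaction with DMSO carrier and 100% = background rate without enzyme reaction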
Fluor 339 460 = intrinsic fluorescence of library compounds, ex339/em460 – biochemical, MLSMR library, data from DPM-DC assay, artefact control, profiling panel | compound autofluorescence, ex339/em460 nm, NADH buffer; stronger effect = higher value; 1 = no-compound wells, NADH background | 5.5% of 65,000 active | fluorescence fold increase at 10 µM;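 active = at 10 µM, mean starting fluorescence two-fold or more over control wells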;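 note: signal is the first read of a kinetic run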
Spn DPM-DC inh = S. pneumoniae DPM-DC inhibition; purified DPM-DC, PK/LDH coupled NADH fluorescence; calls only at 10 µM; 0.49% of 65,000 active;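 active = the 320 compounds with the highest percent inhibition in the single-dose primary screen, excluding strongly autofluorescent ones, cut at about 32% in these data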;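 note: kinetic rate of NADH fluorescence loss reporting ADP formed by the decarboxylase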
MK inhibit = S. pneumoniae mevalonate kinase inhibition; purified MK, PK/LDH-coupled NADH absorbance 340 nm; inhibition, % at 10 µM; 0.48% of 65,000 active;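 active = ranked among the strongest by inhibition in the single 10 µM screen, a fixed top-ranked set picked for dose follow-up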
* marks the source's active call; other numbers are inactive results; i = inactive; . = no result shown; + = active, no number; [ ] = remark or other dose. Only some compounds are listed: those with a hit (about 6.8% of all), similar ones and a draw of the others.

SMILES	NADH enzymes	A340 absorber	Spn PMK inh	Fluor 339 460	Spn DPM-DC inh	MK inhibit
COc1ccc(OCCn2c(=N)n(CCO)c3ccccc32)cc1	4%	1	3	1.1	i	4
O=C(Nc1sc2c(c1C(=O)O)CCCC2)c1cccs1	5%	1.1	8	1.1	i	8
CCC1Oc2ccc(C)cc2N(CC(=O)NCCN2CCCCCC2)C1=O (stereo not given)	8%	1	25*	1.1	i	0
CCOc1ccc2[nH]c(=O)c(CN(Cc3ccc(F)cc3)C(=O)N3CCCC3)cc2c1	11%	1	13	2.8*	i	6
COC(=O)c1cc(OC)c(OC)cc1NC(=O)c1ccccc1	2%	1.1	3	2.2*	.	1
COc1ccc(-c2cc3nc(C4CCN(C(=O)OC(C)(C)C)CC4)c(C(=O)O)cn3n2)cc1	15%	1.1	22	2.7*	i	1
CN1CCN(S(=O)(=O)c2ccc3c4c(cccc24)C(=O)N3)CC1	6%	1.1	9	2.1*	.	2
O=c1oc(-c2cccs2)nc2c1cnn2-c1ccccc1	4%	1.1	4	2.2*	.	4
Cc1ccc(-n2nc(C)c3c(C)c(CCC(=O)NCc4ccco4)c(C)nc32)cc1	6%	1.1	10	2.2*	.	1
Cc1cc(=O)n(C)c(=O)n1CC(=O)N1CCCCCC1	3%	1	0	1.1	i	8
Cn1nnc(NC(=O)C(c2ccccc2)c2ccccc2)n1	4%	1	7	1.1	i	4
Nc1nc2sc3c(c2cc1C(=O)N1CCOCC1)CCCC3	15%	1	1	2.2*	.	28
Cc1cc(OC(=O)CNC(=O)OC(C)(C)C)c2c(C)cc(=O)oc2c1	15%	1	11	0.96	i	12
CCCCCn1c(=NC(=O)c2ccco2)c(C(=O)OCC)cc2c(=O)n3ccccc3nc21	9%	1.1	9	3*	i	5
CCOc1cc2[nH]c(=O)n(Cc3cccc(OC)c3)c(=O)c2cc1OCC	4%	1	5	2*	i	7
CC(=O)c1ccc(-n2nncc2C)cc1	5%	1.1	0	1.1	i	16
Cc1cc(C(=O)N2CCN(C(=O)C3CCCO3)CC2)no1 (stereo not given)	6%	1	13	1.1	i	5
CCOc1ccc2oc(-c3ccccc3)c(C(=O)N3CCN(CCO)CC3)c2c1	4%	1	6	3.4*	.	1
O=C(C1CCN(Cc2ccc(OCc3ccccc3)cc2)CC1)N1CCCC1	31%	1	34*	1.1	i	59*
CN1CCc2c(sc3c2c(=O)n(-c2ccccc2)c2nnc(SCc4ccccc4)n32)C1	5%	0.98	0	1.1	i	21
CCN(CC)CCCNc1oc(-c2ccc(OC)c(OC)c2)nc1C#N	15%	1.1	16	3.9*	.	13
COc1ccc(C(=O)Nc2nc(-c3cccs3)cs2)cc1	5%	1	14	1.2	i	0
CC(=O)Nc1nc2n(n1)C(c1ccc(F)cc1)C=C(c1ccccc1)N2 (stereo not given)	4%	1.1	0	3.4*	.	8
CCn1c(SCC(=O)Nc2nc3ccc(OC)cc3s2)nc2c1c(=O)n(C)c(=O)n2C	5%	1.1	12	1.1	i	2
O=C(c1ccco1)N1CCN(C2CCCC2)CC1	19%	1.1	6	1.1	i	50*
SMILES	NADH enzymes	A340 absorber	Spn PMK inh	Fluor 339 460	Spn DPM-DC inh	MK inhibit
OCCCc1nc2n(n1)C(c1ccccc1Cl)C=C(c1cccs1)N2 (stereo not given)	4%	1.1	7	3.8*	.	0
CCCOc1ccc(-c2nc(C#N)c(N3CCN(CC)CC3)o2)cc1	10%	1.1	12	3.4*	.	7
CCC(=O)Oc1ccc2c(C)cc(=O)oc2c1C	5%	0.98	12	2.1*	+[fluoresces]	7
O=c1[nH]c2ccccc2cc1-c1noc(-c2cccnc2)n1	7%	1.1	6	4.2*	.	8
O=C(c1ccc2c(=O)n(-c3ccccc3)c(=O)[nH]c2c1)N1CCCCC1	2%	1.1	0	1.6	i	5
CCOC(=O)CC1C(=O)NCCN1C(=O)Nc1ccccc1 (stereo not given)	17%	1.1	1	1.1	i	49*
O=C(CN(Cc1ccc2c(c1)OCO2)C(=O)CSc1nc2ccccc2o1)NC1CCCCC1	6%	0.98	13	1.1	i	5
CCCCNC(=O)COC(=O)c1cc2c(C)nn(-c3ccccc3)c2s1	13%	1	17	2.5*	i	8
N#Cc1nc(-c2ccco2)oc1N1CCN(C(c2ccccc2)c2ccccc2)CC1	7%	1.1	8	1.9	i	12
COc1ccc(OC)c(C(O)c2coc3ccc(O)c(CN4CCOCC4)c23)c1 (stereo not given)	4%	1	0	1.1	i	11
COC(=O)Cn1ncn2c(cc3oc(C)cc32)c1=O	5%	1	11	1.1	i	5
CCc1ccc(CC)c(S(=O)(=O)Nc2ccc(C(=O)O)c(O)c2)c1	8%	1.1	8	1.1	i	12
Cc1cc(OCc2nn[nH]n2)c2c(C)c(Cc3ccccc3)c(=O)oc2c1	10%	1.1	12	3.9*	.	7
Cc1csc(SCCn2c(N3CCCC3)nc3c2c(=O)[nH]c(=O)n3C)n1	3%	1	9	1.1	i	4
COc1ccc(-c2ccc(-c3noc(-c4cccc(OC)c4)n3)c(OC)n2)cc1	9%	1.1	5	3.8*	.	12
CCCNC(=O)NC(=O)COC(=O)c1ccc(OC)c(S(=O)(=O)N2CCCc3ccccc32)c1	1%	1	4	1.1	i	0
O=C(NC1(C(F)(F)F)NC(=O)N(C2CCCCC2)C1=O)c1cccs1 (stereo not given)	1%	1.1	3	1.1	i	0
Cc1cc2nn(-c3ccccc3)nc2cc1NC(=O)c1cccs1	1%	1.1	1	1.3	i	1
Cc1c(-c2cccs2)[n+](=O)c2c(n1[O-])CCCCC2	3%	1.1	0	1.1	i	8
CCOc1ccc(N(CC(=O)Nc2ccc(F)c(F)c2)S(=O)(=O)c2c(C)noc2C)cc1	6%	0.99	12	0.99	+	7
CN(C)/C=C1\C(=O)c2ccc(N(C)C)nc2CC1c1ccccc1 (stereo not given)	8%	1.1	8	2*	i	0
COc1ccc2oc(-c3ccccc3)c(C(=O)N3CCOCC3)c2c1	8%	1	9	2.1*	.	6
